# Measurements from publication PMC5540273 (PLoS ONE, 2017).
# Values joined by “and” are separate entries in the source; they are usually repeats but may differ in a detail not shown here. Equal entries are not always repeated. Where two headings read alike, the source gives them in different places.
# Experiments:
# MST2 = system: T1, MST2; conditions: n = 1
# T1 construct: gene STK3
# MST3 = system: T2, MST3; conditions: concentration: 1 μM, replicates: in singlicate; n = 1
# T2 construct: gene STK24
# MST4 = conditions: n = 1
# MTOR = conditions: n = 1
# MUSK = conditions: n = 1
# MYLK2 = conditions: n = 1
# MYLK4 = conditions: n = 1
# MYLK = conditions: n = 1
# MYO3A = conditions: n = 1
# MYO3B = conditions: n = 1
# NDR1 = system: T3, NDR1; conditions: n = 1
# T3 construct: gene STK38
# NDR2 = conditions: concentration: 1 μM, replicates: in singlicate; n = 1
# NEK10 = conditions: n = 1
# NEK11 = conditions: concentration: 1 μM, replicates: in singlicate; n = 1
# NEK1 = conditions: concentration: 1 μM, replicates: in singlicate; n = 1
# NEK2 = conditions: n = 1
# NEK3 = conditions: n = 1
# NEK4 = conditions: n = 1
# NEK5 = conditions: n = 1
# NEK6 = conditions: concentration: 1 μM, replicates: in singlicate; n = 1
# [1] = concentration: 1 μM, replicates: in singlicate
# [2] = concentration: 1 μM,replicates: in singlicate, 1 µM
# 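Also: KINOMEscan kinase panel screen.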
smiles,measurement,setting,value
Cc1cccc(-c2cc(Nc3ccncc3)c3ccccc3n2)n1 [GSK223675],%Inh,MST2; [1],6%
same,%Inh,MST3,5%
same,%Inh,MST4; [1],0%
same,%Inh,MTOR; [1],7%
same,%Inh,MUSK; [1],1%
same,%Inh,MYLK2; [1],0%
same,%Inh,MYLK4; [1],0%
same,%Inh,MYLK; [1],15%
same,%Inh,MYO3A; [1],17%
same,%Inh,MYO3B; [1],0%
same,%Inh,NDR1; [1],0%
same,%Inh,NDR2,0%
same,%Inh,NEK10; [1],0%
same,%Inh,NEK11,0%
same,%Inh,NEK1,0%
same,%Inh,NEK2; [1],0%
same,%Inh,NEK3; [1],17%
same,%Inh,NEK4; [1],0%
same,%Inh,NEK5; [1],0%
same,%Inh,NEK6,0%
Cc1cc(NCC(c2ccccc2)c2ccccc2)nc(NCc2ccc(C(F)(F)F)cc2)n1 [GW497681],%Inh,MST2; [1],0%
same,%Inh,MST3,3%
same,%Inh,MST4; [1],0%
same,%Inh,MTOR; [1],1%
same,%Inh,MUSK; [1],0%
same,%Inh,MYLK2; [1],0%
same,%Inh,MYLK4; [1],0%
same,%Inh,MYLK; [1],15%
same,%Inh,MYO3A; [1],34%
same,%Inh,MYO3B; [1],0%
same,%Inh,NDR1; [1],10%
same,%Inh,NDR2,16%
same,%Inh,NEK10; [1],0%
same,%Inh,NEK11,0%
same,%Inh,NEK1,0%
same,%Inh,NEK2; [1],0%
same,%Inh,NEK3; [1],0%
same,%Inh,NEK4; [1],0%
same,%Inh,NEK5; [1],0%
same,%Inh,NEK6,0%
Nc1ncnc2[nH]c(-c3ccccc3)nc12 [AH5015],%Inh,MST2; [1],0%
same,%Inh,MST3,0%
same,%Inh,MST4; [1],1%
same,%Inh,MTOR; [1],9%
same,%Inh,MUSK; [1],18%
same,%Inh,MYLK2; [1],0%
same,%Inh,MYLK4; [1],30%
same,%Inh,MYLK; [1],7%
same,%Inh,MYO3A; [1],8%
same,%Inh,MYO3B; [1],0%
same,%Inh,NDR1; [1],0%
same,%Inh,NDR2,0%
same,%Inh,NEK10; [1],49%
same,%Inh,NEK11,71%
same,%Inh,NEK1,4%
same,%Inh,NEK2; [1],18%
same,%Inh,NEK3; [1],53%
same,%Inh,NEK4; [1],26%
same,%Inh,NEK5; [1],32%
same,%Inh,NEK6,0%
Cc1ccc(-c2cc(-c3c[nH]nc3-c3ccccn3)ccn2)cc1 [GW684088],%Inh,MST2; [1],3%
same,%Inh,MST3,25%
same,%Inh,MST4; [1],0%
same,%Inh,MTOR; [1],22%
same,%Inh,MUSK; [1],0%
same,%Inh,MYLK2; [1],39%
same,%Inh,MYLK4; [1],13%
same,%Inh,MYLK; [1],18%
same,%Inh,MYO3A; [1],46%
same,%Inh,MYO3B; [1],5%
same,%Inh,NDR1; [1],20%
same,%Inh,NDR2,47%
same,%Inh,NEK10; [1],0%
same,%Inh,NEK11,30%
same,%Inh,NEK1,0%
same,%Inh,NEK2; [1],0%
same,%Inh,NEK3; [1],8%
same,%Inh,NEK4; [1],0%
same,%Inh,NEK5; [1],11%
same,%Inh,NEK6,0%
Cc1nnc(-c2ccc3occ(-c4ccc(S(C)=O)cc4)c3c2)[nH]1 (stereo not shown),%Inh,MST2; [1],0%
same,%Inh,MST3,11%
same,%Inh,MST4; [1],0%
same,%Inh,MTOR; [1],10%
same,%Inh,MUSK; [1],16%
same,%Inh,MYLK2; [1],4%
same,%Inh,MYLK4; [1],7%
same,%Inh,MYLK; [1],11%
same,%Inh,MYO3A; [1],0%
same,%Inh,MYO3B; [1],2%
same,%Inh,NDR1; [1],1%
same,%Inh,NDR2,0%
same,%Inh,NEK10; [1],0%
same,%Inh,NEK11,0%
same,%Inh,NEK1,0%
same,%Inh,NEK2; [1],11%
same,%Inh,NEK3; [1],11%
same,%Inh,NEK4; [1],0%
same,%Inh,NEK5; [1],1%
same,%Inh,NEK6,8%
Cc1cc(-c2ccc3c(c2)CC[C@@H](N[C@@H](C)c2ccccc2)C3)cnc1N.Cl [GW412617],%Inh,MST2; [1],15%
same,%Inh,MST3,0%
same,%Inh,MST4; [1],0%
same,%Inh,MTOR; [1],14%
same,%Inh,MUSK; [1],28%
same,%Inh,MYLK2; [1],21%
same,%Inh,MYLK4; [1],8%
same,%Inh,MYLK; [1],10%
same,%Inh,MYO3A; [1],0%
same,%Inh,MYO3B; [1],0%
same,%Inh,NDR1; [1],0%
same,%Inh,NDR2,0%
same,%Inh,NEK10; [1],63%
same,%Inh,NEK11,20%
same,%Inh,NEK1,0%
same,%Inh,NEK2; [1],3%
same,%Inh,NEK3; [1],0%
same,%Inh,NEK4; [1],16%
same,%Inh,NEK5; [1],0%
same,%Inh,NEK6,14%
COc1cc2ncn(-c3cc(OCC4CCCO4)c(C(N)=O)s3)c2cc1OC (stereo not shown) [GSK204607],%Inh,MST2; [1],1%
same,%Inh,MST3,6%
same,%Inh,MST4; [1],0%
same,%Inh,MTOR; [1],11%
same,%Inh,MUSK; [1],1%
same,%Inh,MYLK2; [1],0%
same,%Inh,MYLK4; [1],81%
same,%Inh,MYLK; [1],19%
same,%Inh,MYO3A; [1],15%
same,%Inh,MYO3B; [1],0%
same,%Inh,NDR1; [1],12%
same,%Inh,NDR2,10%
same,%Inh,NEK10; [1],0%
same,%Inh,NEK11,0%
same,%Inh,NEK1,11%
same,%Inh,NEK2; [1],28%
same,%Inh,NEK3; [1],5%
same,%Inh,NEK4; [1],0%
same,%Inh,NEK5; [1],10%
same,%Inh,NEK6,0%
Cn1ccc2ncnc(Oc3ccc(Nc4nc5ccccc5[nH]4)cc3)c21,%Inh,MST2; [1],5%
same,%Inh,MST3,0%
same,%Inh,MST4; [1],0%
same,%Inh,MTOR; [1],0%
same,%Inh,MUSK; [1],21%
same,%Inh,MYLK2; [1],0%
same,%Inh,MYLK4; [1],0%
same,%Inh,MYLK; [1],0%
same,%Inh,MYO3A; [1],0%
same,%Inh,MYO3B; [1],0%
same,%Inh,NDR1; [1],0%
same,%Inh,NDR2,10%
same,%Inh,NEK10; [1],0%
same,%Inh,NEK11,0%
same,%Inh,NEK1,0%
same,%Inh,NEK2; [1],0%
same,%Inh,NEK3; [1],0%
same,%Inh,NEK4; [1],99.9%
same,%Inh,NEK5; [1],0%
same,%Inh,NEK6,0%
Cc1cccc(-c2nc(Nc3cccc(C(N)=O)c3)c3ccccc3n2)n1 [GW876019],%Inh,MST2; [1],20%
same,%Inh,MST3,0%
same,%Inh,MST4; [1],0%
same,%Inh,MTOR; [1],35%
same,%Inh,MUSK; [1],0%
same,%Inh,MYLK2; [1],0%
same,%Inh,MYLK4; [1],0%
same,%Inh,MYLK; [1],28%
same,%Inh,MYO3A; [1],11%
same,%Inh,MYO3B; [1],20%
same,%Inh,NDR1; [1],9%
same,%Inh,NDR2,0%
same,%Inh,NEK10; [1],12%
same,%Inh,NEK11,0%
same,%Inh,NEK1,6%
same,%Inh,NEK2; [1],0%
same,%Inh,NEK3; [1],28%
same,%Inh,NEK4; [1],0%
same,%Inh,NEK5; [1],12%
same,%Inh,NEK6,0%
CSc1nn2c(=O)cc(N3CCOCC3)nc2n1Cc1cccc(C(F)(F)F)c1C [GSK2363608],%Inh,MST2; [2],9% and 1%
same,%Inh,MST3,0%
same,%Inh,MST4; [2],90.3% and 0%
same,%Inh,MTOR; [2],13% and 28%
same,%Inh,MUSK; [2],12% and 4%
same,%Inh,MYLK2; [2],19% and 0%
same,%Inh,MYLK4; [2],17% and 0%
same,%Inh,MYLK; [2],6% and 0%
same,%Inh,MYO3A; [2],21% and 0%
same,%Inh,MYO3B; [2],0% and 14%
same,%Inh,NDR1; [2],17% and 8%
same,%Inh,NDR2,0%
same,%Inh,NEK10; [2],8% and 28%
same,%Inh,NEK11,0%
same,%Inh,NEK1,0%
same,%Inh,NEK2; [2],100% and 1%
same,%Inh,NEK3; [2],14% and 3%
same,%Inh,NEK4; [2],0% and 16%
same,%Inh,NEK5; [2],23% and 0%
same,%Inh,NEK6,0%
CC(C)(C)c1ccc(C(=O)Nc2cn3cc(-c4cccnc4)ccc3n2)cc1,%Inh,MST2; [1],42%
same,%Inh,MST3,38%
same,%Inh,MST4; [1],0%
same,%Inh,MTOR; [1],11%
same,%Inh,MUSK; [1],17%
same,%Inh,MYLK2; [1],53%
same,%Inh,MYLK4; [1],11%
same,%Inh,MYLK; [1],28%
same,%Inh,MYO3A; [1],8%
same,%Inh,MYO3B; [1],22%
same,%Inh,NDR1; [1],49%
same,%Inh,NDR2,0%
same,%Inh,NEK10; [1],2%
same,%Inh,NEK11,0%
same,%Inh,NEK1,13%
same,%Inh,NEK2; [1],8%
same,%Inh,NEK3; [1],54%
same,%Inh,NEK4; [1],0%
same,%Inh,NEK5; [1],31%
same,%Inh,NEK6,13%
Fc1cccc(COc2nnc(-c3ccc4c(c3)CCO4)o2)c1,%Inh,MST2; [1],0%
same,%Inh,MST3,25%
same,%Inh,MST4; [1],0%
same,%Inh,MTOR; [1],3%
same,%Inh,MUSK; [1],3%
same,%Inh,MYLK2; [1],0%
same,%Inh,MYLK4; [1],4%
same,%Inh,MYLK; [1],0%
same,%Inh,MYO3A; [1],0%
same,%Inh,MYO3B; [1],5%
same,%Inh,NDR1; [1],0%
same,%Inh,NDR2,4%
same,%Inh,NEK10; [1],0%
same,%Inh,NEK11,0%
same,%Inh,NEK1,10%
same,%Inh,NEK2; [1],0%
same,%Inh,NEK3; [1],12%
same,%Inh,NEK4; [1],0%
same,%Inh,NEK5; [1],0%
same,%Inh,NEK6,0%
CC(C)(C)c1ccc(C(=O)Nc2cn3cc(Cl)ccc3n2)cc1,%Inh,MST2; [1],0%
same,%Inh,MST3,0%
same,%Inh,MST4; [1],0%
same,%Inh,MTOR; [1],31%
same,%Inh,MUSK; [1],0%
same,%Inh,MYLK2; [1],0%
same,%Inh,MYLK4; [1],0%
same,%Inh,MYLK; [1],9%
same,%Inh,MYO3A; [1],7%
same,%Inh,MYO3B; [1],0%
same,%Inh,NDR1; [1],99.7%
same,%Inh,NDR2,0%
same,%Inh,NEK10; [1],4%
same,%Inh,NEK11,0%
same,%Inh,NEK1,0%
same,%Inh,NEK2; [1],0%
same,%Inh,NEK3; [1],21%
same,%Inh,NEK4; [1],0%
same,%Inh,NEK5; [1],0%
same,%Inh,NEK6,0%
CC1=C(C(=O)Nc2cc3cn[nH]c3cc2F)C(c2ccc(C(F)(F)F)cc2)CC(=O)N1 (stereo not shown) [GSK429286],%Inh,MST2; [1],0%
same,%Inh,MST3,0%
same,%Inh,MST4; [1],0%
same,%Inh,MTOR; [1],13%
same,%Inh,MUSK; [1],6%
same,%Inh,MYLK2; [1],0%
same,%Inh,MYLK4; [1],0%
same,%Inh,MYLK; [1],13%
same,%Inh,MYO3A; [1],0%
same,%Inh,MYO3B; [1],0%
same,%Inh,NDR1; [1],23%
same,%Inh,NDR2,0%
same,%Inh,NEK10; [1],7%
same,%Inh,NEK11,0%
same,%Inh,NEK1,0%
same,%Inh,NEK2; [1],0%
same,%Inh,NEK3; [1],6%
same,%Inh,NEK4; [1],24%
same,%Inh,NEK5; [1],0%
same,%Inh,NEK6,0%
